# High-throughput results from PubChem BioAssay.
# Compounds with a hit are over-represented: about 15% of the library has one in this group of screens.
# RORg inh – qHTS for inhibitors of ROR gamma transcriptional activity; AID 2551, 2010; Potency, µM (top dose mostly 53.6 µM), most hits filed as inhibitors; hit rate 5.4% among 310,000; Drosophila S2 Gal4-RORgamma UAS-luciferase reporter, 20 h; Nuclear receptor ROR-gamma (Mus musculus), P51450; also: nearly all actives have a fitted effect of over 60% in size
# Target sequence (P51450 whole entry, looked up, the tested form may be a part): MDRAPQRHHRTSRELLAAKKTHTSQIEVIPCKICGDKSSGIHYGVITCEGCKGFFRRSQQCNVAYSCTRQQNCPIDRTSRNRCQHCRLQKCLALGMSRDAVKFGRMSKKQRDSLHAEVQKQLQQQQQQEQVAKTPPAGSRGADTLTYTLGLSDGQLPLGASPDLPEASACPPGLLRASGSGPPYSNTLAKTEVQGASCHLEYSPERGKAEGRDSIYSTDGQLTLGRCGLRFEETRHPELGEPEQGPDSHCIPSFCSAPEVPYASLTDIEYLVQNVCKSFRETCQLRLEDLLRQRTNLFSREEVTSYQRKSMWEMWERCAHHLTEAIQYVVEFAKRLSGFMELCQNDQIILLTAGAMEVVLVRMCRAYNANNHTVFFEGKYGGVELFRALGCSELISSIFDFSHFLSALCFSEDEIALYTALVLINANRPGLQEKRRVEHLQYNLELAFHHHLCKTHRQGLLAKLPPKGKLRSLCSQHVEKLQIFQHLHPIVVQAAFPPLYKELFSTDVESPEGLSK
#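 A Gal4/UAS one-hybrid system in insect cells: metallothionein-promoter Gal4–ROR gamma fusion plus Photinus luciferase reporter. Copper sulfate 700 uM final, 20 hr ambient incubation, luminescent detection after 10 min with reagent.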
# TDP1 cell noCPT – qHTS for Inhibitors of human tyrosyl-DNA phosphodiesterase 1 (TDP1): qHTS in cells in absence of CPT; DT40 Tdp1-/- hTDP1 cells, no CPT, ATP luminescence, 48 h; Potency, µM (highest dose often 46.2 µM), actives largely listed as inhibitors; hit rate 15% among 420,000; AID 686978, 2013; also: nearly all actives have a fitted effect of over 55% in size
#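 A cellular qHTS used chicken DT40 cells lacking endogenous Tdp1 but carrying stably transfected human TDP1. Compounds were applied without camptothecin, and cell growth kinetics were judged by ATP-dependent luminescence after ≥48 hr.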
# 12-LOX inh – Primary qHTS assay for inhibitors of human arachidonate 12S-lipoxygenase (ALOX12): Round 2 | purified 12hLO, xylenol orange hydroperoxide absorbance | hit rate 1.1% among 580,000 | Potency, µM (series often up to 108 µM), actives largely listed as inhibitors
#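 Hydroperoxide product was detected by ferrous iron/xylenol orange as the 573 to 405 nm absorbance ratio. Arachidonic acid at 40 uM (final) was turned over for 30 min at room temperature by 150 nM human 12hLO, pH 7.0 Hepes buffer, after 15 min compound preincubation.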
# DT40 TDP1 CPT – qHTS for Inhibitors of human tyrosyl-DNA phosphodiesterase 1 (TDP1): qHTS in cells in presence of CPT | hit rate 12% among 420,000 | AID 686979, 2013 | Potency, µM (series often up to 46.2 µM), most hits filed as inhibitors | chicken DT40 Tdp1-/-;hTDP1 cells + 20 nM CPT, ATP luminescence, 48 h; also: nearly all actives have a fitted effect of over 55% in size
#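 Chicken DT40 Tdp1-/- cells complemented with human TDP1, 400 cells/well, exposed to compounds plus 20 nM camptothecin for at least 48 h at 37 C; viability read as ATP content by CellTiter-Glo luminescence.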
# VP16 counter – VP16 counterscreen qHTS for inhibitors of ROR gamma transcriptional activity; Potency, µM (series often up to 53.6 µM), most hits filed as inhibitors; hit rate 3.5% among 310,000; Drosophila S2 Gal4-VP16 UAS-luciferase, luminescence, 20 h;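 also: Gal4-VP16 expression switched on by copper sulfate through the metallothionein promoter; nearly all actives have a fitted effect of over 50% in size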
# ELG1 repair inh – qHTS screen for small molecules that inhibit ELG1-dependent DNA repair in human embryonic kidney (HEK293T) cells expressing luciferase-tagged ELG1; Potency, µM (doses to about 46.1 µM), usual class: inhibitors; AID 504467, 2011; hit rate 2.3% among 330,000; HEK293T ELG1-luciferase reporter, luminescence, 16 h; DNA damage induced by 5-fluorouridine; also: nearly all actives have a fitted effect of over 55% in size
#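 Quantitative HTS, concentration-response format. 2,000 cells/well co-treated with 5-fluorouridine and compound, 16 hr in 5% CO2 at 37 °C; ONE-Glo luminescence read after 30 min.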
# Hits are given with their value; – = inactive; ? = inconclusive; · = no result given; [ ] = dose if it differs, or a comment. Calls follow the shape of the dose curve; as a rule, active = well fitted curve in the direction sought with a large enough effect; inconclusive = small, poorly fitted or top-dose-only effect, or another doubt; inactive = no such curve, though single readings can be large; an effect the other way counts as inactive or inconclusive.
SMILES,RORg inh,TDP1 cell noCPT,12-LOX inh,DT40 TDP1 CPT,VP16 counter,ELG1 repair inh
C/[N+]([O-])=C/c1c(OCc2ccccc2)ccc2ccccc12,–,23µM,·,–,–,?
CCc1ccc(S(=O)(=O)N2CCC(n3cnnc3COC)CC2)cc1,·,·,–,·,·,·
c1ccc(-c2nc3c4ccccc4ccn3c2Cc2ccsc2)cc1,·,16.4µM,·,23.1µM,·,·
CC(=O)N(C1=C(Cl)C(=O)c2ccccc2C1=O)C1CCCCC1,10µM,0.52µM,1.8µM,0.46µM,11µM,16µM
O=C(C[C@H]1C(=O)N(Cc2ccccc2)C[C@@H]1c1ccc(Br)cc1)Nc1ccc(Br)cc1,·,26µM,–,26µM,·,·
COc1ccccc1N1CCN(C(=O)c2cc(-c3ccccc3)nc3c2cnn3C(C)C)CC1,·,–,–,–,·,·
CC(C)N(C(=O)Cn1cc(S(=O)(=O)Cc2ccc(C(F)(F)F)cc2)c2ccccc21)C(C)C,·,?,–,?,·,·
COC(=O)c1c(-c2cccs2)csc1NC(=O)c1ccc(C(C)C)cc1,·,15µM,–,?,·,·
O=C(NCCc1ccc(Cl)cc1)c1ccc(Cn2c(=O)c3cccn3c3cccnc32)cc1,·,15µM,–,?,·,·
NC(=O)CC(NC(=O)c1cccc(Br)c1)c1ccc(N2CCC(Br)CC2)c([N+](=O)[O-])c1 (configuration not stated),–,?,?,21µM,?,–
S=c1[nH]nc(-c2cccs2)n1C1CCCCC1,–,–,?,–,–,–
COc1ccnc(-c2nnc3ccc(NC4CCOCC4)nn23)c1,·,·,–,·,·,·
COc1ccc(CN(C(=O)c2ccco2)c2ccc(C)c(C)c2)cc1,–,?,–,?,–,–
Cc1c(-c2nc(-c3cccnc3)no2)cccc1[N+](=O)[O-],–,18.4µM,–,18.4µM,–[10 µM],?
CCCC(=O)N1CCCC(c2noc(COc3ccccc3)n2)C1 (configuration not stated),·,·,–,·,·,·
CCCCN(Cc1ccccc1)c1ccc(C(=O)O)cc1NS(=O)(=O)c1ccc(C)c(C)c1,·,·,8.9µM,·,·,·
c1ccc(CNc2ncnc3scc(-c4cccs4)c23)nc1,?,9.2µM,–,10µM,?,8.2µM
CCC(=O)c1ccc(OCC(=O)Nc2nc(-c3cccnc3)cs2)cc1,·,?,?,–,·,?
CC(=O)NCCc1cc2ccc(C)c(C)c2[nH]c1=O,–,–,–,–,–,?
O=C(Oc1c(-c2ccccc2)c(=O)n2c3c(cccc13)CC2)c1ccc(Cl)cc1,–,21µM,–,–,–,?
COc1cc(/C=N/NC(=O)c2nnn(-c3nonc3N)c2C(C)C)ccc1OCc1ccc(F)cc1,?,21µM,–,?,–,?
COCC(=O)N1CCCC(c2nc(C3CCOCC3)no2)C1 (configuration not stated),·,·,–,·,·,·
O=C1CCN(C(=O)Nc2ccccc2F)CCCC(c2nc(-c3cccnc3)no2)CCN1 (configuration not stated),·,·,–,·,·,·
CCCS(=O)(=O)N1CCC(Cn2c(C)cnc2C2CC2)CC1,·,·,–,·,·,·
Cc1sc2ncn(CC(=O)Nc3ccc(C(F)(F)F)cc3)c(=O)c2c1S(=O)(=O)N1CCN(C)CC1,·,1.3µM,–,?,·,·
SMILES,RORg inh,TDP1 cell noCPT,12-LOX inh,DT40 TDP1 CPT,VP16 counter,ELG1 repair inh
O=C(Nc1cc(SCCO)cc([N+](=O)[O-])c1)c1ccco1,–,?,–,–,–,–
O=C(CCN1CCN(Cc2ccccc2)CC1)Nc1ccc(OCc2ccccc2)cc1,–,15µM,–,?,?,?
COCCN1C(=O)CCC2(CNC(=O)CCc3nc4ccccc4[nH]3)CCCC=C12 (configuration not stated),·,·,–,·,·,·
Cc1cc(-c2nnc3n2N=C(c2ccccc2Br)CS3)n[nH]1,–,?,?,–,–,–
CC[C@H](C)[C@H]1CNC(=S)N1CC1CCN(CC2CCC(C)CC2)CC1 (some centres not stated),·,–,–,–,·,·
CCn1ncc(NC(=O)Cn2ncc3cc(-c4ccc(N(C)C)cc4)ccc32)n1,·,·,–,·,·,·
Cc1cc2cc(CNC(=O)c3ccc(Br)o3)ccc2[nH]1,–,?,?,?,–,–
CC(C)(C)Nc1nc2nonc2nc1NC(C)(C)C,–,?,–,16.4µM,–,–
OC(c1cccc(Cl)c1)c1nc(-c2csc3ccccc23)cs1 (configuration not stated),·,?,–,15µM,·,·
COCc1nc(CCNC(=O)NC2CCCCC2)no1,·,·,–,·,·,·
COC(=O)Cc1[nH]n(-c2nc3ccccc3s2)c(=O)c1C(C)=O,?,10µM,?,–,–,?
CN(C(=S)NC(=O)C1CCCC1)c1ccccc1,·,–,20µM,–,·,·
O=C(NNc1ccccn1)C(c1ccccc1)c1ccccc1,–,–,–,–,–,–
O=C(CSc1ncc(-c2ccc(F)cc2)o1)Nc1ccc(F)c(F)c1,·,·,–,·,·,·
CC(=O)c1ccc(OCc2cccc(C(N)=O)c2)cc1,·,·,–,·,·,·
Cc1ccccc1NS(=O)(=O)c1ccc(C(=O)N2CCCC(C(F)(F)F)C2)cc1 (configuration not stated),·,12µM,–,?,·,–
S=C(NCCc1ccccc1)Nc1ccc(Sc2ccc(Br)cc2)cc1,·,·,35.5µM,·,·,·
CN(C)CCNC(=O)c1ccc(Cn2c(=O)c3cccn3c3cccnc32)cc1,·,?,–,?,·,·
CC(C(=O)c1c[nH]c2ccccc12)N1CCC(C(=O)N2CCCCCC2)CC1 (configuration not stated),·,·,–,·,·,·
O=C(c1ccoc1)N1CCC2(CC1)NC(=O)N(c1ccccc1Cl)N2,·,·,1.3µM,·,·,·
CCOC(=O)C(NC(=O)c1cccc(C(F)(F)F)c1)(OCc1ccccc1)C(F)(F)F (configuration not stated),·,·,–,·,·,·
Cc1ccc2nc(NC(=O)CCn3c(=O)sc4ccccc43)sc2c1,–,?,–,18.4µM,–,–
Cn1c(N)c(C(=O)COC(=O)c2ccnc3ccccc23)c(=O)n(C)c1=O,–,–,–,–,–,–
CCOc1ccc(S(=O)(=O)N2CCN(c3ccccc3F)CC2)c2cccnc12,–,16µM,–,21µM,–,–
COc1cccc(NC(=O)CSc2ccc(-c3sc(C)nc3C)nn2)c1,–,15µM,–,15µM,–,21µM
